Bioassay records deposited in PubChem by Broad Institute.
A selection follows.
aSyn 5UTR act: Activators via SNCA 5'UTR binding, MLPCN; alpha-synuclein 5'UTR reporter, activators screen; activity score, % (tested at 7.5 µM), hits read low; actives 7.1% (n = 300,000); AID 1814, 2009; in the data active = activity score below about -60%
Starred values were filed as active, the others as inactive; + = active, no number.

SMILES	aSyn 5UTR act
COc1ccc(C2=C(C=O)Cc3ccccc3O2)cc1	98.0
COC(=O)C1=C(C)N(Cc2ccccc2)C(=NCc2cccc(C(F)(F)F)c2)N[C@H]1c1cccc(F)c1	56.6
O=S(=O)(Nc1nc2ccccc2nc1N1CCc2ccccc2C1)c1ccc(Cl)cc1	86.2
COc1cccc(N2CCN(c3ncccn3)CC2)c1	-104.2*
O=C(CNC(=S)NC(=O)c1ccccc1)c1ccccc1	-82.7*
COc1ccc(C(=O)NC(=O)Nc2ncccc2C)cc1	-138.7*
O=C(Nc1ncccc1O)c1ccc(S(=O)(=O)Nc2ccccc2)cc1	+
Cc1cc(C)c(C)c(N=Nc2nc3ccccc3n2C)c1C	-74.8*
Oc1ccc(/C=N/Nc2cccc(Cl)n2)c(O)c1	-244.0*
COc1ccc(C(=O)Cn2c(=N)n(C)c3ccccc32)cc1	-62.4*
Cc1cc(NC(=O)c2noc3c2CCc2ccccc2-3)no1	-77.0*
CCN1CCN(Cc2ccc(NC(=O)c3cc(NC(=O)c4cncc(-c5cccs5)c4)cc(OC)c3)cc2C(F)(F)F)CC1	108.8
O=C(CSc1ncccc1-c1nc2ccccc2[nH]1)Nc1ccc2c(c1)OCCO2	-71.1*
Cc1nn(-c2nc3ccccc3s2)c(N)c1Sc1ccc(F)cc1	-211.9*
CCOc1ccc(C(=O)CCCC(=O)c2ccc(OCC)cc2)cc1	-81.6*
COc1ccc(C(=O)Nc2nccs2)cc1	-119.9*
Cc1ccccc1-n1ncc2c(SCC(=O)NCc3cccs3)ncnc21	-113.6*
COC(=O)c1cc(Br)ccc1-c1ccc(/C=N/n2nnnc2N)o1	55.1
CC(C)OC(=O)Cc1nc2sc(-c3ccccc3)cc2c(=O)[nH]1	-86.7*
O=[N+]([O-])c1ccc2nc(-c3ccc(Cl)cc3)[nH]c2c1	-221.4*
O=C(O)CCC(=O)Nc1ccccc1C(=O)NCCc1ccccc1	-77.7*
N/C(=N\OC(=O)c1ccccc1)c1ccncc1	-121.6*
O=C(NCc1ccccc1)c1cc(-c2cccc(O)c2)on1	-65.9*
Cc1csc2nc(CSc3ccc(Cl)cc3)cn12	-102.9*
COc1ccccc1N1CCN(/N=C/c2cccc(Cl)c2)CC1	-195.7*
SMILES	aSyn 5UTR act
N/C(=N\OC(=O)C1CCCCC1)c1ccc(Br)cc1	-217.3*
CC1(c2ccc(NC(=O)c3ccccc3F)cc2)CC1(Cl)Cl (stereo not given)	-195.0*
Cc1c(CCC(=O)N2CCC[C@H]2C(=O)O)c(=O)oc2cc3oc4c(c3cc12)CCCC4	76.9
Nc1ccc(C(=O)N/N=C/c2cn(Cc3ccc(F)cc3)c3ccccc23)cc1	64.3
Cn1c(N/N=C/c2cc3ccccc3nc2Cl)nc2ccccc21	-127.0*
O=C(Nc1cccc(C(F)(F)F)c1)Oc1ccc(Cl)c2cccnc12	75.1
Cc1oc(C(C)(C)C)cc1C(=O)Nc1ccc2c(c1)OCO2	-87.0*
CCOC(=O)c1sc(NC(=O)c2cccc(S(=O)(=O)N3c4ccccc4CC3C)c2)cc1C (stereo not given)	79.5
O=C(NCc1ccco1)c1cc(-c2ccc(F)cc2)on1	-198.2*
CN1C/C(=C\c2ccc(N3CCOCC3)cc2)C(=O)/C(=C/c2ccc(N3CCOCC3)cc2)C1	-426.5*
CCOC(=O)c1cnn(-c2ccc(C(F)(F)F)cn2)c1N	-277.4*
CCOc1ccc(-c2nnc(NC(=O)c3ccc(OCC(C)C)c(OC)c3)o2)cc1	58.5
COc1ccc(-c2nsc3c(N4CCN(C(=O)c5ccco5)CC4)ncnc23)cc1	-64.2*
CCOCCOC(=O)C1=C(C)Nc2ccc(C)cc2S1	-91.6*
CC(=O)c1cccc(OCc2cc(C(=O)N(C)CCC3CCOCC3)no2)c1	-85.5*
COc1ccc2[nH]c3c(C)c4ccncc4c(C)c3c2c1	109.3
CC(C)(C)c1ccc(NC(=O)CC2(C(F)(F)F)OCCO2)cc1	-111.8*
CCCc1nc2oc3ccccc3c(=O)c2c(=O)n1-c1ccc(C)cc1	-83.9*
N/C(=N\OC(=O)CC1CCCCC1)c1cccc(Br)c1	-84.4*
C/C(=N\NC(=O)COc1ccccc1F)c1cc2ccccc2o1	-132.7*
COc1ccc(NC(=S)NC(=O)c2ccccc2Cl)cc1	-129.6*
Cc1nc(-c2ccc(Cl)cc2)sc1C1(C)CC(c2cccnc2)=NO1 (stereo not given)	-122.1*
Cc1ccc(C(=O)Nc2nc3ccccc3n2CCN2CCCC2)cc1	-76.0*
C=CCn1c(C)cc(C(=O)CSc2n[nH]c(N)n2)c1C	-78.6*
CCOc1ccc(N/C=C/C(=O)c2ccc(OC)c(OC)c2)cc1	-175.4*
SMILES	aSyn 5UTR act
Cn1c(=N)n(CC(=O)c2ccccc2)c2ccccc21	89.8
CCC1(c2ccccc2)NC(=S)N(c2ccc(C)cc2)N1 (stereo not given)	-85.4*
Cc1ccc2nc(-c3ccc(NC(=O)CN4C(=O)NC(C)(c5ccc(OC(F)F)cc5)C4=O)cc3)sc2c1 (stereo not given)	-136.3*
Oc1cccc(/C=N/Nc2ncnc3c2ncn3Cc2ccccc2)c1	-76.9*
CC(=O)NCCc1nc2cc(NC(=O)c3ccc(Cl)cc3)ccc2n1C	-97.6*
Fc1cc(Br)ccc1COc1ccc(-c2nnco2)cc1	-133.2*
Nc1nc(-c2ccccn2)nc(N)c1Cc1ccccc1F	-246.3*
C[C@@H]1C=CC(=O)O[C@@H]1c1ccc(Cl)cc1	-193.8*
COc1cc(-c2ccc(NC(=O)NC3CC3)c(OC)c2)ccc1NC(=O)NC1CC1	-99.1*
CC(C)C(=O)Nc1nc(-c2ccc3c(c2)CCN3C(=O)C2CC2)cs1	-101.5*
Nc1c(S(=O)(=O)c2cccc(Cl)c2)c2nc3ccccc3nc2n1/N=C/c1ccc(O)c(O)c1	88.8
Oc1ccc(-c2nccc(-c3cccs3)n2)cc1	-156.8*
Cc1cc(NC(=O)c2cccs2)ncc1NC(=O)c1cccc(F)c1	-129.2*
CCC(=O)N1N=C(c2ccc(NS(C)(=O)=O)cc2)CC1c1ccc(N(C)C)cc1 (stereo not given)	-101.9*
O=C(Nc1ccc(-c2cn3c(n2)SCC3)cc1)c1ccc2ccccc2n1	-185.8*
Cc1ccc(NC(=O)Nc2ccc(Cl)cc2)c(Br)c1	-154.9*
Oc1cccc(/C=N/Nc2cccc3cccnc23)c1	-142.5*
Cc1ccc2nc(NC(=O)C3CCCN(S(=O)(=O)c4cnc[nH]4)C3)sc2c1 (stereo not given)	-127.9*
Cc1ccc(NC(=O)NCc2c(C)nn(C)c2C)cc1Cl	-157.2*
Cc1nc2ccc(NC(=O)c3cccs3)cc2s1	-131.6*
COc1ccc(OCc2cc(C(=O)NCC3CCCCO3)no2)c(Cl)c1 (stereo not given)	-152.4*
CCOC(=O)c1c(C)oc2c1C(=O)c1ccccc1C2=O	-133.7*
COc1cccc(NC(=O)N2CCCCCC2)c1	-88.1*
CSc1ccc(-c2cc(=O)c3ccccc3o2)cc1	-328.1*
COc1cccc(Oc2ccc(C(F)(F)F)cc2N)c1	-104.2*
SMILES	aSyn 5UTR act
Nc1c(-c2ccc(Cl)cc2)cnc2c(-c3ccccc3)cnn12	-205.1*
COc1ccc2cc(-c3nc4ccccc4n3C)c(=O)oc2c1	-208.5*
CCCSc1nsc(NC(=O)Nc2ccc(F)cc2F)n1	-129.3*
Cc1ccc(Oc2cnc3ccccc3n2)cc1	-127.4*
NCCOc1ccc(C2CCCCC2)cc1	71.4
COc1ccc(C(=O)NCCc2c[nH]c3ccccc23)cc1	-183.6*
O=C(NCCc1ccc(Cl)cc1)c1ccc2c(c1)OCO2	-121.2*
CCN1C/C(=C/c2ccc(N3CCOCC3)cc2)C(=O)/C(=C/c2ccc(N3CCOCC3)cc2)C1	-412.1*
Cc1ccccc1C(=O)O/N=C(\N)c1ccc([N+](=O)[O-])cc1	-126.6*
CCc1ccc(/C=C/C(=O)c2cc(Br)ccc(=O)c2O)cc1	72.1
Cc1ccc(C(=O)NC2CCCCC2)cc1	-94.2*
CC(=O)c1ccc(NC(=O)CN2CCCC2)cc1	-63.5*
COc1ccc(NS(=O)(=O)c2ccc(SC)cc2)c(OC)c1	-66.4*
CCc1nc2oc3ccccc3c(=O)c2c(=O)n1-c1ccccc1	-314.6*
COc1ccc(C(=O)/C(=C\c2sccc2C)c2nc3ccccc3o2)cc1	-67.8*
